FH mod: Identification of activators of human fumarate hydratase by quantitative high-throughput screening. Fumarate hydratase, mitochondrial (Homo sapiens), P07954. FH coupled MDH/diaphorase resazurin fluorescence, 15 min. Potency, µM (titrated, usually from 79.9 µM), hits mostly inhibitors. 54,000 tested, 0.22% active; also: the screen sought activators but most active calls are inhibition curves; nearly all actives have a fitted effect of over 45% in size
HTT-AS promoter: Primary qHTS for Identification of Small Molecule Activators of Huntingtin-Antisense Promoter Activity | Potency, µM (top dose mostly 57.5 µM), usual class: activators | AID 1508624, 2021 | 48,000 tested, 0.24% active | HEK293 HTT-AS promoter firefly luciferase reporter, 24 h; response scale: percent change from vehicle, -100% = no light; also: nearly all actives have a fitted effect of over 55% in size
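Luminescence was read after Dual-Glo reagent and a 10 min room-temperature incubation. Values were normalized to vehicle (0% activity) and zero RLU (-100% activity). Reporter HEK293 cells had been exposed to compounds (up to 57.5 uM final) for 24 h.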
HTT prom inh: Primary qHTS for Identification of Small Molecule Inhibitors of Huntingtin Promoter Activity; HEK293 HTT promoter firefly luciferase reporter, 24 h; Potency, µM (titrated, usually from 57.5 µM), usual class: inhibitors; 48,000 tested, 0.93% active; AID 1508623, 2021; also: nearly all actives have a fitted effect of over 50% in size
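HEK293 Fluc reporter, 2,500 cells/well, 24 h pre-culture; cpds up to 57.5 uM final, 24 h 37 degrees C; Dual-Glo, 10 min RT; normalized vehicle = 0%, zero RLU = -100%.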
GPR32 ag: qHTS for Agonists of Human Resolvin D1 Receptor DRV1; CHO-K1 GPR32 beta-arrestin PathHunter luminescence, 90 min; zero percent set by DMSO-only wells; activation, % at 76.9 µM; 48,000 tested, 2.5% active; AID 1346428, 2018;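 active = activation of at least 60% and not above a set upper limit, about 1 call in 100 departs from these limits; inconclusive = activation of 40% to 60%, or above that upper limit; inactive = activation under 40%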
Target sequence (O75388 whole entry, looked up): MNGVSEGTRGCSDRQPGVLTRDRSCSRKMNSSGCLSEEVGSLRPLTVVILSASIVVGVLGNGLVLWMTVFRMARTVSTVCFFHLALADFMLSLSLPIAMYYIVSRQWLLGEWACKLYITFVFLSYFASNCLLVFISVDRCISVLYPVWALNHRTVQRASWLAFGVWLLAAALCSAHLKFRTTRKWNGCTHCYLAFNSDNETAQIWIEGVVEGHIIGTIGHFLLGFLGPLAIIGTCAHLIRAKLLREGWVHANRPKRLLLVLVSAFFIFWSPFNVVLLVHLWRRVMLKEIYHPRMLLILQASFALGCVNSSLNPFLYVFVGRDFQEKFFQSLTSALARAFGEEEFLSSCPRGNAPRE
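CHO-K1 cells stably expressing ProLink-tagged GPR32 and Enzyme Activator-tagged beta-arrestin were seeded at 2,500 cells/well overnight, exposed to compounds for 90 min at 37 °C, then read by beta-Gal complementation chemiluminescence after 1 h detection reagent.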
NTMT1 inhibitor: Primary qHTS for Inhibitors of N-terminal methyltransferase 1 (NTMT1): MTaseGlo Assay | N-terminal Xaa-Pro-Lys N-methyltransferase 1 (Homo sapiens), Q9BV86 | NTMT1 MTase-Glo SAH luminescence, purified enzyme | Potency, µM (titrated, usually from 114 µM), most hits filed as inhibitors | 59,000 tested, 2.5% active; also: nearly all actives have a fitted effect of over 65% in size
Target sequence (Q9BV86 whole entry, looked up): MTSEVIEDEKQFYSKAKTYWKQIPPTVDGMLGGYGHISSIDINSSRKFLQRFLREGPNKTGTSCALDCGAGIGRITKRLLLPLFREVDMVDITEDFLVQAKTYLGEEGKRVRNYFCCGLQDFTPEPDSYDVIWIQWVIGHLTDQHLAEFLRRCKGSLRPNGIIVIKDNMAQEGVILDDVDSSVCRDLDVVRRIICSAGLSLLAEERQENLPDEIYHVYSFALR
NNMT counter: Counterscreen qHTS for Inhibitors of N-terminal methyltransferase 1 (NTMT1): NNMT MTaseGlo assay. shares compounds with NTMT1 inhibitor. NNMT MTase-Glo luminescence, SAH detection. Potency, µM (titrated, usually from 57.1 µM), actives largely listed as inhibitors. 120 tested, 10% active. AID 1645878, 2021
Each line names hits and unclear results; the compound was inactive in the other large screens (follow-up assays come after a bar, where shown); ! = repeats disagree. An excerpt weighted towards active compounds, which were near 4.7% of everything screened. Unless noted, calls follow the shape of the dose curve; as a rule, active = well fitted curve in the direction sought with a large enough effect; inconclusive = small, poorly fitted or top-dose-only effect, or another doubt; inactive = no such curve, though single readings can be large; an effect the other way counts as inactive or inconclusive.

COc1ccc(N2Cc3cccc(C(=O)O)c3C2=O)c(OC)c1	none (no result: FH mod, HTT-AS promoter, HTT prom inh, GPR32 ag)
Cc1ccc(C)c(CN2CCCN(CC(=O)Nc3ccc(C)c(C)c3)S2(=O)=O)c1	none
O=C(O)c1ccnc2cc(-c3nc4ccccc4n3CCN3CCCCC3)sc12	FH mod 13µM (no result: HTT-AS promoter, HTT prom inh, GPR32 ag) | NNMT counter inactive
CCOc1c(CC2C(=O)Nc3ccc(Br)cc32)cccc1OC (centres undefined)	HTT prom inh inconclusive, GPR32 ag inconclusive
COc1ccc(-c2cc(C(F)(F)F)nc(S(C)(=O)=O)n2)cc1	HTT prom inh inconclusive, GPR32 ag 109
CC(=O)c1ccc(NC(=O)CSc2ccc(-c3cccs3)nn2)cc1	none
CC(C)CCNS(=O)(=O)c1ccc(N2CCCCS2(=O)=O)cc1	HTT prom inh 14µM
CC(C)[N+](C)(C)CC(O)COc1cccc2ccccc12 (centres undefined)	NTMT1 inhibitor 8.9µM
CCOc1ccc(C(=O)N2CCN(Cc3cc(=O)n4nc(-c5cccc(OC)c5)sc4n3)CC2)cc1	GPR32 ag 74
CCOC(=O)c1nnc(N[S+](=O)([O-])c2ccc(NC(=O)Cc3ccc(Cl)c(Cl)c3)cc2)s1	NTMT1 inhibitor 79µM (no result: FH mod, HTT-AS promoter, HTT prom inh, GPR32 ag)
CN(C(=O)CSc1nnc(-c2ccc([N+](=O)[O-])cc2)o1)c1ccccc1	none
Cc1ccc(Nc2nccc(N(C)c3ccc4c(C)n(C)nc4c3)n2)cc1S(N)(=O)=O	GPR32 ag inconclusive, NTMT1 inhibitor 16µM!
COc1ccc2c(c1)c1c(c(=O)n(-c3ccc(C)cc3)c(=O)n1CC(=O)Nc1cc(C)ccc1C)n2C	none
CCOC(=O)c1cccc(NS(=O)(=O)c2ccc(NC(=O)Cc3ccc(Cl)c(Cl)c3)cc2)c1	none (no result: FH mod, HTT-AS promoter, HTT prom inh, GPR32 ag)
Cc1ccc(C)c(Nc2nn3c(=O)c4ccc(C(=O)NCCc5ccccc5)cc4nc3s2)c1	GPR32 ag 74
CCCCC(=O)N1CCN(c2nc3c(C)c(C)ccc3s2)CC1	GPR32 ag 69
CN(C)CCOc1ccc(-c2nc(-c3ccc4c(c3)CC/C4=N\O)c(-c3ccncc3)[nH]2)cc1	NTMT1 inhibitor 28µM (no result: FH mod, HTT-AS promoter, HTT prom inh, GPR32 ag)
CN(C)C(=O)NC1CCC(CCN2CCN(c3cccc(Cl)c3Cl)CC2)CC1 (centres undefined)	none (no result: HTT-AS promoter, HTT prom inh, GPR32 ag)
Cc1cc(OCC(=O)NCCc2nc3ccccc3[nH]2)cc(C)c1Cl	none
Cc1cnc(Nc2ccc(F)cc2Cl)nc1-c1c[nH]c(C(=O)NC(CO)c2cccc(Cl)c2)c1 (centres undefined)	none (no result: HTT-AS promoter, HTT prom inh, GPR32 ag) | NNMT counter inactive
O=C(O)c1ccccc1Nc1ccccc1	none (no result: HTT-AS promoter, HTT prom inh, NTMT1 inhibitor)
O=C(COc1ccc2oc3c(c2c1)CCCC3)Nc1ccc(Cl)cc1	GPR32 ag 74
COc1cc2c3cc1Oc1cc(ccc1O)C[C@@H]1c4c(cc(OC)c(O)c4Oc4ccc(cc4)C[C@@H]3N(C)CC2)CC[N+]1(C)C	NTMT1 inhibitor inconclusive
CCN(CC)CCCCNc1nc2cc(Cl)c(Cl)cc2nc1-c1ccc(-c2cccs2)s1	HTT prom inh inconclusive, NTMT1 inhibitor 20µM! (no result: GPR32 ag)
Cc1ccc(C)c(NC(=O)Cn2c(=O)n(Cc3ccco3)c(=O)c3oc4ccccc4c32)c1	HTT-AS promoter inconclusive
COc1ccc(-c2cc(C(F)(F)F)nc(SCCC(=O)Nc3cccc(O)c3)n2)cc1	FH mod inconclusive
CCc1ccc(CNCc2c(C(=O)O)n(Cc3cccc(F)c3)c3cc(OC)ccc23)cc1	HTT prom inh inconclusive, GPR32 ag 109
COc1ccc(CCNc2ncnc3onc(C)c23)c(OC)c1	HTT prom inh 1.3µM, GPR32 ag 75
Clc1cccc(-n2ncc3c(NC4CCCCCC4)ncnc32)c1	HTT-AS promoter inconclusive, GPR32 ag inconclusive, NTMT1 inhibitor inconclusive
Cc1cc(C)n2ncc(C(=O)Nc3cc(Cl)cc(Cl)c3)c2n1	none (no result: FH mod, HTT-AS promoter, HTT prom inh, GPR32 ag)
Cc1ccc(CNCc2c(C(=O)O)n(Cc3ccc(C)cc3)c3cc(C)ccc23)cc1	FH mod inconclusive, HTT prom inh inconclusive, GPR32 ag 98
COC(=O)c1ccccc1NC(=O)N1CCC(n2c(C)nc3cccnc32)CC1	none
CCC(=O)N1CCc2cc(S(=O)(=O)CCC(=O)N3CCN(c4cccc(C)c4)C(C)C3)ccc21 (centres undefined)	GPR32 ag 66
Cc1cccc(N(C)C(=O)CCNS(=O)(=O)c2ccc3c(c2)CCN3C(=O)C2CC2)c1	HTT-AS promoter inconclusive, GPR32 ag 71
Cc1c(NC(=O)OCC2COCCN2)cn2ncnc(Nc3ccc4c(cnn4Cc4cccc(F)c4)c3)c12 (centres undefined)	none (no result: HTT-AS promoter, HTT prom inh, GPR32 ag)
CCN(Cc1ccccc1)C(=O)Cn1c(=O)n(-c2ccc(Cl)cc2)c(=O)c2c(C)c(C)sc21	none
Cc1nc(SCC(=O)Nc2ccc(Br)cc2)[nH]c(=O)c1Cc1ccccc1	HTT prom inh inconclusive, GPR32 ag inconclusive
Cc1ccc(NS(=O)(=O)c2cc3c(cc2N(C)C)NC(=O)CC3)cc1C	none (no result: FH mod, HTT-AS promoter, HTT prom inh, GPR32 ag)
CCOC(=O)C1CCN(C(=O)Cn2nc(CC)n3c(cc4sccc43)c2=O)CC1	HTT prom inh 2.8µM
COc1ccc(NC(=O)CSc2ccc(-c3cccs3)nn2)cc1	GPR32 ag 112
